# Screens from PubChem.
# Tgondii IFNg: blocks Toxoplasma gondii growth in the presence of IFN-gamma | Toxoplasma gondii growth in IFN-gamma-treated host cells; active compounds read low | activity change, negative = inhibition, % (concentration not given with the values) | 69,000 compounds, 3.8% hits | AID 1259416; in the data active = activity change below about -70%, passing the limit was not always enough;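 note: host cells are HeLa cells infected with Toxoplasma gondii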
# Starred values were filed as active, the others as inactive; ! = not active in a repeat. This is one part of a sample in which hits are shown more often than they occur.
SMILES,Tgondii IFNg
CCN1c2cc(F)ccc2C(=O)NC12CCN(C(=O)c1ccc(OC)c(OC)c1)CC2,40
O=C(COc1ccc2nncn2n1)NC1(c2ccccc2F)CCCC1,-34
Fc1ccc(-c2nc(N3CCN(c4ccccn4)CC3)ncc2-c2ncc[nH]2)cc1,-92*
CC1(C)CC(NC(=O)c2cc(=O)[nH]c(-c3ccccc3)n2)c2ccccc2O1 (stereo not given),-22
O=C(CCn1cnc2cc(-c3noc(CCc4c[nH]c5ccccc45)n3)ccc21)N1CCCC1,-19
CCNC(=O)/C=C/c1cccc(Br)c1,31
Cc1ccc(S(=O)(=O)Nc2ccc3c(c2)C(=O)N([C@H](C)CO)C[C@H](C)[C@H](CN(C)S(=O)(=O)c2cccs2)OCCCC[C@H](C)O3)cc1,-121*
Cc1ccc(C)c(N2CCN(C(=O)CCC3Nc4c5ccccc5nc(=S)n4C3=O)CC2)c1 (stereo not given),5
CC(=O)[C@H]1CCC2C3CC=C4C[C@@H](O)CC[C@]4(C)C3CC[C@@]21C (stereo not given in full),11
COc1cccc(-c2nc3c(s2)CN(S(=O)(=O)c2ccc(F)cc2)CC3)c1,-79*
CCCCOC(=O)N1CCC2(CC1)CN(C)CCN2C,1
O=c1[nH]c2cc3c(cc2cc1CN(CCO)Cc1nnnn1Cc1ccccc1)OCCO3,-82*
COc1cc2nc(-c3ccccc3)nc(N3CCCC3)c2cc1OC,-9
COCC(=O)N[C@H]1CN(Cc2scnc2C)C[C@H]2CCCO[C@H]21,-81*
COCC(=O)N1CCc2c([nH]c3ccccc23)C1c1ccc(Cl)cc1 (stereo not given),-16
COc1cccc(N2CC(NC(=O)Cn3cc(C)nn3)CC2=O)c1 (stereo not given),21
Cc1cncc(C(=O)N2CCC3(C2)CN(c2ccccc2)C(=O)CN3C)c1 (stereo not given),3
O=C(Nc1ccc(F)cc1F)c1nccnc1Oc1cccc(C(F)(F)F)c1,-54
CCN(CC)c1ncnc2c1cnn2CC(=O)Nc1ccc(OC)cc1,89
COCCN1C[C@@H]2CN(C(=O)[C@H]3CCCO3)C[C@H]2C1=O,32
O=C(COC(=O)c1ccncc1)c1ccc(OC(=O)c2ccco2)cc1,13
CCCN(C)C[C@@H]1Oc2cc(/C=C/c3ccccc3)ccc2S(=O)(=O)N([C@@H](C)CO)C[C@H]1C,-91*
Cc1ncsc1CCN(C)Cc1cnc(N)nc1,3
Cc1ccc(C)c(C(=O)Nc2ccc(-c3nc(Cn4cccn4)c(C)o3)cc2)c1,127
O=C(Nc1ccc(F)c(Cl)c1)c1c(O)c2cccnc2n(-c2ccc(F)cc2)c1=O,84
SMILES,Tgondii IFNg
O=C(NCc1cn2c(n1)SCC2)c1cccc2ccnn12,-1
CCOCC(=O)N1CCN(CC2CC2)c2ncccc2C1,0
COCCN1CCC(C(=O)N2CC=C(c3ccccc3)CC2)C1 (stereo not given),33
COCCC(=O)c1cc(-c2cn(Cc3cccnc3)c(C)n2)n2ccccc12,32
CCC(C(=O)NCc1snnc1C)n1cc(C(C)=O)c2ccccc21 (stereo not given),-29
Cc1n[nH]c(C)c1S(=O)(=O)N1CCN(CC(=O)N2CCCCC2)CC1,0
C[C@@H]1CCCCO[C@@H](CN(C)Cc2ccc(Cl)c(Cl)c2)[C@@H](C)CN([C@@H](C)CO)C(=O)c2cc(NS(=O)(=O)c3cccs3)ccc2O1,278
COc1ccc(-c2nc(NC3CCN(Cc4ccccc4)CC3)c3ccccc3n2)cc1,-51
COc1cccc(-c2ccc(NC(=O)C(C)C)cc2)c1OC,21
OCC1(CC2CCCCO2)CCNCC1 (stereo not given),-50
COc1ccc2nc(C)cc(SCC(=O)c3ccc(Cl)cc3)c2c1,124
Cc1ccc(-c2noc(-c3c(O)c4cccc(Cl)c4[nH]c3=O)n2)cc1,10
O=C(NC1CCC12CCN(C(=O)c1ccco1)CC2)c1cnccn1 (stereo not given),3
O=C(COc1cccc(-n2cnnc2)c1)N1CCOCC1,-85*
Cn1cc(N2C[C@@H]3CN(C(=O)c4ccoc4)C[C@@H]3C2=O)cn1,7
CCOc1ccc(S(=O)(=O)NCCc2sc(-c3ccc(Cl)cc3)nc2C)cc1,17
c1nc(N2C[C@@H]3[C@H](C2)[C@H]2CC[C@@H]3O2)c2cc[nH]c2n1,11
CCc1nccn1CC(C)NC1CCN(C(=O)c2ccc(C)cc2)CC1 (stereo not given),-10
COc1ccccc1OC(C)(C)C(=O)Nc1cnc2n1CCCC2,1
Cc1ccc(C(=O)Nc2ccc(-c3nc(Cn4cccn4)c(C)o3)cc2)c(C)c1,-59
COc1ccc2cc(-c3cc(-c4cc(Cl)cc(Cl)c4)nn3[C@@H](C)c3ccc(C(=O)NCCC(=O)O)cc3)ccc2c1,-73*
Cc1nc(CN(C)Cc2c(-c3ccccc3)nc3ccccn23)no1,13
CC(CCCC(C)(C)O)CCN1CCC2(CC1)C(=O)NCCCN2C (stereo not given),7
CCCCSCc1cc(C(=O)N2C[C@H]3C[C@H](O)[C@@H](O)C[C@H]3C2)oc1C,-6
CCOC(=O)Cc1ccc(NC(=O)Nc2ccc(-c3nc(-c4cc(C)ccc4C)co3)cc2)cc1,-10
SMILES,Tgondii IFNg
CCN(CC)C(=O)Cn1nc2c(C)cc3ccc(OC)cc3n2c1=O,-9
COc1cccc(C)c1C(=O)N1CCOC(c2ccc(Cl)c(Cl)c2)C1 (stereo not given),-77*
Cc1cc(C)cc(S(=O)(=O)N2CCC3(CC2)NCCN=C3NCc2cccc(F)c2)c1,18
CCOC(=O)c1ccc(Nc2nc3nonc3nc2NCc2ccco2)cc1,-102*
CCc1nc(CN2CCC(CNC(=O)C3CCCCC3)C2)c(C)[nH]1 (stereo not given),8
Clc1ccc(-c2cn[nH]c2C2CCCNC2)cc1 (stereo not given),1
Cc1ccc(NC(=O)Cn2ncc3c(N4CCN(c5ccccn5)CC4)ncnc32)cc1C,-55
CCS(=O)(=O)N1CCC2(CC1)OC(=O)C(C)=C2C(=O)Nc1ccc(OC)c(OC)c1,33
CCN1C(=O)CCc2cc(NS(=O)(=O)c3cccc(C)c3)ccc21,-43
COCC12CCCOC1CCN(S(=O)(=O)c1cn(C)cn1)C2 (stereo not given),-46
CNC(=O)c1ccccc1Sc1ccc2c(/C=C/c3ccccn3)n[nH]c2c1,-75*!
CCCCn1nc(C)c2c1NC(=O)CC2c1c(C)n(C)n(-c2ccccc2)c1=O (stereo not given),-43
CCC(Cn1ccnc1)NC(=O)c1ccc(=O)[nH]c1 (stereo not given),56
COc1ccc(Cc2nn3c(C(=O)c4cccs4)nn(-c4ccccc4)c3nc2=O)cc1,-94*
Cc1ncc(NC(=O)c2ccc(CN3CCN(C)CC3)c(C(F)(F)F)c2)cc1Nc1nccc(-c2cccnc2)n1,-23
CN(Cc1cc(-c2ccncc2)no1)Cc1ccc(Cl)cc1F,-90*
Oc1ccc(Cl)cc1C1=NC2(CCNCC2)NC(c2ccccc2O)C1 (stereo not given),-102*
Cc1ccc(C)c(S(=O)(=O)N2CCC3(CC2)c2ncc(-c4cccc(F)c4)n2CCN3C)c1,-43
Cc1ccc(C2c3[nH]c4ccccc4c3CCN2C(=O)CCC2CCCC2)cc1 (stereo not given),-67
CC(=O)Nc1ccc(NC(=O)COc2ccc(C)cc2)cc1,-20
COc1ccc(C(=O)NCCc2sc(-c3ccc(Cl)cc3)nc2C)cc1,-76*
c1ccc(CNc2nc(NCc3ccccc3)c3ccccc3n2)cc1,-108*
CCS(=O)(=O)N1CCC2(CC1)OC(=O)C(C)=C2C(=O)Nc1ccccc1Br,16
CC(=O)Nc1ccc(-c2cccc3ccnn23)cn1,12
CCOc1ccccc1NC(=O)C(=O)NCCc1sc(-c2ccc(F)cc2)nc1C,38
Cc1cnn(C(C)C(=O)N2CCc3[nH]nc(-c4ccc(F)c(F)c4)c3C2)c1 (stereo not given),-40
CC1(C)CC[C@]2(C(=O)O)CC[C@]3(C)C(=CCC4[C@@]5(C)CC[C@H](O)[C@@](C)(CO)C5CC[C@]43C)C2C1 (stereo not given in full),7
COc1ccc(-c2nc(Cn3nnc(-c4nc(-c5ccc(Cl)cc5)no4)c3C)c(C)o2)cc1,9
